# Data published in PubChem BioAssay (NCATS).
# Inconclusive results are not listed. Activity calls are given as the source filed them. The call rests on the fitted dose curve; in most records, active means well fitted activation curve with a large enough effect; inconclusive means small, poorly fitted or top-dose-only effect; inactive means no such curve, though single readings can be large or run the other way.
# Experiment: Redox Reaction Profiling qHTS: Assay Interference Panel against the NCATS CANVASS Library (AID 1347401)
# Details: resazurin-DTT redox cycling, fluorescence, 15 min; series mostly up to 57.1 µM; activation (redox signal): at the top concentration
# Source text: Natural products and their derivatives continue to be wellsprings of nascent therapeutic potential. However, many laboratories have limited resources for biological evaluation, leaving their previously isolated or synthesized compounds largely or completely untested. To address this issue, the Canvass library of natural products was assembled (https://tripod.nih.gov/canvass), in collaboration with academic and industry researchers, for quantitative high-throughput screening (qHTS) across a diverse set of cell-based and biochemical assays. The pure (>85% purity by liquid chromatography/mass spectrometry [LC/MS]) Canvass library of 346 natural products were submitted by 45 academic laboratories and companies around the world. We collected pure natural products to circumvent deconvolution and structure elucidation due to time and resource limitations. The library was formatted into 1536-well plates and evaluated in 50 qHTS (in an 11-pnt concentration series) bioassays with broad scope of disease-relevant mechanisms. The resulting data set from 50 different assays was then systematically analyzed to identify overall trends and specific natural products with interesting biological activities. Reported herein are the results of each individual qHTS and their corresponding assay protocol. This profiling assay measures the resazurin-to-resorufin redox reaction in the presence of DTT and compound, and serves as a useful surrogate assay for measuring potential compound redox liability National Center for Advancing Translational Sciences (NCATS), Rockville, MD National Institute of Health (NIH), Bethesda, Maryland
# Redox Profiling assay protocol: 1. In a black-solid bottom, medium binding, 1536-well plates (Greiner 789176), 4 uL of [1x] 5uM Resazurin + 200 uM DTT + buffer (50 mM HEPES pH 7.3 + 50 mM NaCl) was dispensed (into columns 1 - 48, rows 1 - 32) using a BioRAPTR FRD dispenser (Beckman Coulter). 2. 23 nL of compounds were pin transferred into the assay plates (columns 5 - 48) using the Kalypsis pin tool (Wako USA) equipped with a 1536-well pin heads. This yields a final concentration range of 0.002 - 127 uM. Control compound Chloranil (NCGC00091254-06) was also pinned (23 nL) into column 2, rows 1 - 32 (working concentration 10 mM, 1:2 dilution; 16 points titrations; n = 2). The final concentration range for the Chloranil was 0.002 to 57.2 uM. For 100% activation control, a single dose of 23 nL Chloranil (350 uM working concentration) was pinned to columns 3 and 4, rows 1-32 for a final concentration of 2 uM. 3. The assay plates were centrifuged for 15 seconds at 1000 rpm. 4. An initial fluorescence readout was obtained using the ViewLux plate reader (PerkinElmer) using a 525 nm excitation and a 598 nm emission filters. 5. The assay plates were incubated for 15 minutes in the dark. 6. After incubation, the final fluorescence readout was obtained using the ViewLux plate reader (PerkinElmer) using a 525 nm excitation and a 598 nm emission filters.
# Potency means the concentration at half of the fitted maximal effect.
SMILES,activation (redox signal),Potency
CN1C(=O)[C@]23CC4C(C)(C)[C@@]5(C[C@@]41CN2CC[C@@]3(C)O)C(=O)Nc1c5ccc2c1OC=CC(C)(C)O2 (stereo not given in full),-13% (inactive),–
CO[C@@H](/C=C/CC/C=C/C(=O)O)[C@@H](O)[C@H](C)/C=C(\C)[C@@H](O)[C@H](C)C(=O)CCCC1CC(=O)NC(=O)C1,5.18% (inactive),–
CO[C@@H](/C=C/CC/C=C/C(=O)O)[C@@H](O)[C@H](C)[C@@H](O)/C(C)=C/[C@H](C)C(=O)CCCC1CC(=O)NC(=O)C1,10.8% (inactive),–
CCC(=O)CCCCC[C@@H]1NC(=O)[C@H]2CCCCN2C(=O)[C@H]([C@@H](C)CC)NC(=O)[C@H](Cc2cn(OC)c3ccccc23)NC1=O,-16.4% (inactive),–
CC[N@@+]1([O-])C[C@]2(C)CC[C@@H](O)[C@@]34C5C[C@H]6CC[C@@]5(C(C[C@H]23)C41)[C@H](O)[C@@]6(O)CO (stereo not given in full),-18.5% (inactive),–
C/C=C1/CN2CC[C@]34C(=Nc5ccccc53)[C@@H]2C[C@@H]1[C@H]4C(=O)OC,-17.8% [at 113 µM] (inactive),–
C[C@]12CC(O)C3[C@@H](CCC4C[C@@H](O)CC[C@@]43CO)[C@@]1(O)CCC2C1=CC(=O)OC1 (stereo not given in full),4.45% (inactive),–
CC1=CC(=O)C2=C(C)C[C@H](O)[C@@H]3[C@H](OC(=O)[C@@H]3C)[C@@H]12,-2.48% (inactive),–
CNCCc1ccccc1,-21.6% (inactive),–
C[C@@H]1CC[C@@H](c2ccoc2)N2C[C@@]3(CC[C@@H]12)CS[C@@]1(CC[C@H]2[C@H](C)CC[C@@H](c4ccoc4)N2[C@@H]1O)C3,-21.4% (inactive),–
CC(=O)N[C@H]1CCN2CCC[C@H]12,–,63.2 µM (active)
CN(C)Cc1c[nH]c2ccccc12,-0.445% (inactive),–
CCCC[C@@H]1CC[C@H]2CCCC(CCC)N12 (stereo not given in full),-2.9% (inactive),–
CNCCc1ccc(O)cc1,-23.4% (inactive),–
c1ccc2c3c([nH]c2c1)CNCC3,-22% (inactive),–
COc1ccc2c3c([nH]c2c1)C(C)=NCC3,-21.7% (inactive),–
COc1ccc2c(c1)[nH]c1c(C)nccc12,-23.9% [at 113 µM] (inactive),–
CC=C1CN(C=O)[C@H]2C[C@@H]1[C@@H](C(=O)OC)[C@@]13CCOC21Nc1ccccc13 (stereo not given in full),-6.87% (inactive),–
NCCc1ccccc1,-11.6% (inactive),–
O=C(c1ccccc1O)c1[nH]c(Cl)c(Cl)c1-n1c(C(=O)c2ccccc2O)cc(Cl)c1Cl,-30.5% (inactive),–
CC1=CC2CC[C@@H]3[C@@H](C)C[C@H](C)[C@@H](C1)N23 (stereo not given in full),-19.4% (inactive),–
CCCCC[C@@H]1OC(=O)[C@@H](C)N(C)C(=O)[C@H](CCCCC)OC(=O)C(C)N(C)C(=O)[C@H](CCCCC)OC(=O)[C@@H](C)N(C)C(=O)[C@H](CCCCC)OC(=O)C(C)N(C)C1=O (stereo not given in full),-17.2% (inactive),–
C=C1[C@@H](C)[C@H]2[C@H](Cc3ccccc3)NC(=O)[C@]23OC(=O)/C=C/[C@H](O)CCC[C@@H](C)C/C=C/[C@H]3[C@@H]1O,-10.8% (inactive),–
COC(=O)C1=C2Nc3ccccc3[C@@]23CCN2CC(C(C)=O)C1C[C@H]23 (stereo not given in full),-14.4% (inactive),–
CO[C@H](c1ccccc1)[C@H]1NC(=O)C(C)NC(=O)C(C[C@@H](C)CO)N(C)C(=O)[C@@H](C(O)c2cn(C(C)(C)C3CO3)c3ccccc23)NC(=O)C(C(C)C=C(C)C)NC(=O)C(CC(C)C)N(C)C(=O)C(C(C)C)NC1=O (stereo not given in full),-5.37% [at 34.1 µM] (inactive),–
CC[C@@H]1CN2CC[C@@]3(O)C(=Nc4cccc(OC)c43)[C@@H]2C[C@@H]1/C(=C\OC)C(=O)OC,-11.8% (inactive),–
CCN1C[C@]2(C)CC[C@H](O)[C@]34C1C(C[C@H]23)[C@@]12CC[C@H](CC14)[C@](O)(COC(=O)c1ccc(OC)c(OC)c1)[C@H]2O (stereo not given in full),-19.6% (inactive),–
COc1ccc(C23Oc4cc(OC)cc(OC)c4[C@](O)([C@H](c4ccccc4)C2C(=O)NCCCCNC(=O)c2ccccc2)[C@@H]3O)cc1 (stereo not given in full),-3.32% (inactive),–
CCN1C[C@]2(C)CC[C@@H](O)[C@]34C1[C@H](C[C@H]23)C12CCC(CC14)[C@](O)(CO)[C@H]2O (stereo not given in full),-20.9% (inactive),–
CNCCc1c[nH]c2ccccc12,-22% (inactive),–
